Experiment [1] can be described thus: rapamycin-like changes in RPL19A-GFP expression – cell-based, S. cerevisiae, multiplex flow cytometry, primary screen (AID 1862; in the data active = percent of DMSO control GFP below about 86%;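 note: lower values mimic rapamycin by blocking the RPL19A rise seen in DMSO cells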). As to conditions: S. cerevisiae RPL19A-GFP strain, flow cytometry fluorescence, 3 h; at 10 µM; stronger effect = lower value. A general note: In flow cytometry, cells or beads pass a laser one at a time.
Experiment [2] in a line: TOR pathway GLN3 branch reporter MEP2-GFP changes – S. cerevisiae, multiplex flow cytometry, primary screen (AID 1867;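 active = GFP response, as percent of the DMSO control, above the screen-wide mean plus 3 SD, about 139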;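 note: median GFP channel fluorescence of barcode-gated MEP2-GFP cells measured by flow cytometry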). As to conditions: S. cerevisiae MEP2-GFP strain, 3 h, at 10 µM, stronger effect = higher value.
Experiment [3] is described as follows: TOR pathway RTG branch CIT2 reporter changes – S. cerevisiae, GFP fusion, multiplex flow cytometry, primary screen (AID 1870;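 active = percent response above a set limit, the screen-wide mean plus 3 SD, cut at about 130% in these data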;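 note: barcoded CIT2-GFP strain pooled with four other GFP strains with rapamycin as positive control; median GFP fluorescence per well over plate mean of DMSO wells so 100% = DMSO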). As to conditions: S. cerevisiae CIT2-GFP expression, 3 h, at 10 µM, stronger effect = higher value.
The nature of experiment [4]: TOR pathway LAP4-GFP level changes – S. cerevisiae, multiplex flow cytometry, primary screen (AID 1873;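 active = GFP signal, as percent of the solvent control, above the screen mean plus 3 SD, about 149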). As to conditions: S. cerevisiae LAP4-GFP expression, 3 h, at 10 µM, stronger effect = higher value.
The nature of experiment [5]: yeast AGP1-GFP level changes, GLN3 branch – cell-based, multiplex flow cytometry, S. cerevisiae, primary screen (AID 1887;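 active = GFP signal above the screen-wide mean plus 3 SD, that is over about 124.5% of the solvent control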;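 note: AGP1-GFP fusion strain of S. cerevisiae within a five-strain barcoded multiplex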). As to conditions: 3 h, at 10 µM, stronger effect = higher value.
The nature of experiment [6]: reduced mouse 2C T cell binding to pMHC/ICAM-1 vesicles – MLPCN validation set, flow cytometry, LFA-1/ICAM-1 modulator project, pilot screen (AID 2523;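 active = response below a set limit, under 55% cells CD8-positive and vesicle-bound, and CD8 cells' 90th-percentile brightness under 279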;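 for vesicle binding response: mean PE anti-B7-1 fluorescence of CD8+ cells relative to row control; 100% = QL9-loaded vesicles with DMSO vehicle in the same plate row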). Conditions: 2C mouse CD8+ T cells, at 7 µM, stronger effect = lower value; double positive events: measured here: CD8+/vesicle+ event percentage.
The target of experiment [7] is Integrin beta-1 (Homo sapiens) + Integrin alpha-4 (Homo sapiens) (UniProt P13612+P05556). The experiment in a line: alpha4beta1 integrin LIBS antibody binding reduction – U937 cells, HUTS-21 mAb, flow cytometry, validation set, VLA-4 allosteric modulator project, pilot screen (AID 2674;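 active = inhibition above 50%, about 3 SD of the validation set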;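 note: antibody binding induced by the VLA-4 ligand LDV present at three times its Kd; 0% = LDV ligand with antibody and no compound and 100% = antibody without LDV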). Conditions: HUTS-21 LIBS mAb binding, at 6.7 µM, stronger effect = higher value.
Experiment [8] is described as follows: calorie-restriction mimetic ROS inhibitors, yeast – validation compound set, pilot screen (AID 2706;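 active = superoxide response below 65% of plate, a cut near 3 SD across the whole screen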;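 note: yeast exposed to compound for one week at 30 degrees C before staining; 100% = mean of all compound wells on the same plate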). As to conditions: S. cerevisiae aging, superoxide DHE fluorescence; at 10 µM; stronger effect = lower value.
Experiment [9] concerns the target Beta-adrenergic receptor kinase 1 (Homo sapiens) (UniProt P25098). Description: GRK2 binders displacing RNA aptamer, biochemical, validation, human GRK2, bead flow cytometry (AID 488806;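 active = aptamer binding inhibition above 30%, about 3 SD of noise from non-fluorescent compounds; inactive = inhibition at or below 30%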). Conditions: bead-bound GRK2, FAM-aptamer displacement, at 10 µM, stronger effect = higher value.
The target in experiment [10] is Beta-2 adrenergic receptor (Homo sapiens) (UniProt P07550). Description: agonist-induced loss of surface beta2AR – cell-based, FAP fluorogen, flow cytometry, validation set, pilot screen (AID 504459;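 active = percent response above 42, roughly 3 SD of non-fluorescent test compounds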;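 note: agonist-driven loss of surface beta2AR via internalization measured by FAP dye flow cytometry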). Conditions: Am2.2-beta2AR cells, at 10 µM, stronger effect = higher value.
For experiment [11], the target named is AP-2 complex subunit beta (Homo sapiens) (UniProt P63010). Description: beta-arrestin/AP2 interaction blockers – biochemical, validation set, GST-AP2 beads, flow cytometry, pilot screen (AID 504541;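 active = inhibition above 54%, about 3 SD of non-fluorescent compounds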;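 note: AP2 carries R879A mutation and is captured from E. coli lysate; bead-bound FITC arrestin peptide fluorescence measuring arrestin peptide binding to AP2; 0% = DMSO wells and 100% = excess unlabeled arrestin peptide control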). Conditions: FITC arrestin peptide, at 10 µM, stronger effect = higher value.
A short description of experiment [12]: cytosolic pH regulators acting via V-ATPase – S. cerevisiae, pHLuorin, HTS validation (AID 504600; in the data active = response above about 15%;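 note: plate controls were DMSO for no effect and reference compound for full effect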). As to conditions: V-ATPase proton transport, at 10 µM, stronger effect = higher value.
In experiment [13] the test system is anti-desmoglein-3 scFv antibody binding to human DSG3. The experiment in a line: blockers of pathogenic pemphigus antibody–desmoglein-3 binding – biochemical, validation compound set, bead-based, flow cytometry, pilot screen (AID 588368;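 active = binding below the plate cutoff, the plate median minus 3 SD, with a reading above zero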;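 note: signal is the median channel fluorescence of bead-bound GFP antibody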). As to conditions: Protein G beads, DSG3-Fc, scFv-GFP binding, at 10 µM, stronger effect = lower value.
In experiment [14] the test system is Botulinum neurotoxin type F light chain protease (Clostridium botulinum). Description: Clostridium botulinum type F light chain protease inhibitors, microsphere substrate cleavage, validation (AID 588459). As to conditions: multiplex microsphere protease substrate cleavage assay, flow cytometry; at 10 µM; stronger effect = higher value.
Experiment [15] concerns the target Botulinum neurotoxin type A (Clostridium botulinum) (UniProt P0DPI0). Description: BoNT/A light chain protease inhibitors, biochemical, multiplex microsphere flow cytometry, validation set (AID 588460). As to conditions: at 10 µM, stronger effect = higher value.
The target in experiment [16] is Lethal factor (Bacillus anthracis) (UniProt P15917). Description: Bacillus anthracis lethal factor inhibition, microsphere flow cytometry protease assay, validation at 10 µM (AID 588461). Conditions: multiplex microsphere protease cleavage assay, stronger effect = higher value.
The nature of experiment [17]: Nile Red efflux blockade in pump-expressing yeast – validation compound set, multiplex, phenotypic, pilot screen (AID 588506;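 active = efflux inhibition above 0.42, the validation set average plus 4 SD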;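 note: Nile Red retained in cells so higher fluorescence means more efflux inhibition; 0 = negative control wells and 1 = enniatin B 25 µM full block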). Conditions: S. cerevisiae pump-expressing triplex, Nile Red efflux flow cytometry; at 10 µM; stronger effect = higher value.
In experiment [18] the target is ATP-binding cassette sub-family B member 6 (Homo sapiens) (UniProt Q9NP58). Description: blockers of ABCB6-driven porphyrin uptake – K562-ABCB6 cells, flow cytometry, validation set, pilot screen (AID 588550;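 active = inhibition above the screen-wide mean plus 3 SD, about 51%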;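 note: 0% = DMSO wells and 100% = benzethonium chloride 70 µM positive control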). Conditions: K562-ABCB6 porphyrin accumulation, 1 h, at 10 µM, stronger effect = higher value.
A short description of experiment [19]: AML differentiation inducers, ER-HoxA9 marrow cells – cell-based, GFP/MAC1 double positive, flow cytometry, validation set, primary screen (AID 588685;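 active = differentiation response of at least 50%, scaled between solvent and reference control, from cells with both markers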;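 note: compound exposure lasts four days before antibody staining and flow analysis; 0% = DMSO wells and 100% = 5 µM fulvestrant positive control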). Conditions: stronger effect = higher value.

A word on the inhibition: it is the drop in the measured response relative to a control, in per cent.

Results filed as inconclusive are left out. The source made the active and inactive calls. Unless noted, the rule behind the calls is not given here.

Beta-adrenergic receptor kinase 1 (Homo sapiens), sequence (P25098 whole entry, looked up): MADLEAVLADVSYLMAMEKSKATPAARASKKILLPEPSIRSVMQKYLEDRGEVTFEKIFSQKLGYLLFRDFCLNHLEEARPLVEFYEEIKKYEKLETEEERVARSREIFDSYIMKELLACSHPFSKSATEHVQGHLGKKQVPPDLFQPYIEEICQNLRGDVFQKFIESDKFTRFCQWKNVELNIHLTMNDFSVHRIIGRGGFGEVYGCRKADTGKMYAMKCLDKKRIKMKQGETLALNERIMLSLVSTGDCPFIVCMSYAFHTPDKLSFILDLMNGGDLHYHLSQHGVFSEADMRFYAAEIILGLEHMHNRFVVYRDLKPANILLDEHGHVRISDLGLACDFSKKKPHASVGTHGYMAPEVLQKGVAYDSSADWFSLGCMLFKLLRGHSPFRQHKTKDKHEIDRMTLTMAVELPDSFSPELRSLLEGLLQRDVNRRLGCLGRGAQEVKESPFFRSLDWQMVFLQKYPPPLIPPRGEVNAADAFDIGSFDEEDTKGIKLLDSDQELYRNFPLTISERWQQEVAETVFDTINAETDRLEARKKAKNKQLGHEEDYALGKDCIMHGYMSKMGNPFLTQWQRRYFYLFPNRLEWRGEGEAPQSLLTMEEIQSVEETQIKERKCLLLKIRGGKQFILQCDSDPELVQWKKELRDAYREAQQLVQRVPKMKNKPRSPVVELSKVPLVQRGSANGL
Lethal factor (Bacillus anthracis), sequence (P15917 whole entry, looked up): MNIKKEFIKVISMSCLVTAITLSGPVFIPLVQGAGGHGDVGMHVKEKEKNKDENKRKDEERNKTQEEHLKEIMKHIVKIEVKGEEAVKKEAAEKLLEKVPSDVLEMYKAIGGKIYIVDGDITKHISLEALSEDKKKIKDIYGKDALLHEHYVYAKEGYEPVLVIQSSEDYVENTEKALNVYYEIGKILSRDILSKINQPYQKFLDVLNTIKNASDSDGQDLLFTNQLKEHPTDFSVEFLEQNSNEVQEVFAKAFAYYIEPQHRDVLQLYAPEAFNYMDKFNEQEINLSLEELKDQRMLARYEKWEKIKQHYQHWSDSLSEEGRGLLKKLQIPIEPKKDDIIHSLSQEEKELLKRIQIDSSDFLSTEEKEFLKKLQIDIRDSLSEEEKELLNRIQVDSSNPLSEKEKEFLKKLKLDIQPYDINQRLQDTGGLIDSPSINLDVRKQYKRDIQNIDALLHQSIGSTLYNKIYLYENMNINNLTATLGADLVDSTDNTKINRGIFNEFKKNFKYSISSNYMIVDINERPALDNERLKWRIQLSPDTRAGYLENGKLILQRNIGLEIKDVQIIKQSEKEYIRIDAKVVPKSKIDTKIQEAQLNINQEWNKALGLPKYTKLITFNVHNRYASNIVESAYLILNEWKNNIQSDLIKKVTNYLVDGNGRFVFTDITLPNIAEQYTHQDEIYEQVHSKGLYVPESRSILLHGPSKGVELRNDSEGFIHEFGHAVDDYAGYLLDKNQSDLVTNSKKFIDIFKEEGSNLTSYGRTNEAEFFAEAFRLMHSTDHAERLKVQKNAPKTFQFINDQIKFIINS
Integrin beta-1 (Homo sapiens) + Integrin alpha-4 (Homo sapiens), sequence (P05556 whole entry, looked up): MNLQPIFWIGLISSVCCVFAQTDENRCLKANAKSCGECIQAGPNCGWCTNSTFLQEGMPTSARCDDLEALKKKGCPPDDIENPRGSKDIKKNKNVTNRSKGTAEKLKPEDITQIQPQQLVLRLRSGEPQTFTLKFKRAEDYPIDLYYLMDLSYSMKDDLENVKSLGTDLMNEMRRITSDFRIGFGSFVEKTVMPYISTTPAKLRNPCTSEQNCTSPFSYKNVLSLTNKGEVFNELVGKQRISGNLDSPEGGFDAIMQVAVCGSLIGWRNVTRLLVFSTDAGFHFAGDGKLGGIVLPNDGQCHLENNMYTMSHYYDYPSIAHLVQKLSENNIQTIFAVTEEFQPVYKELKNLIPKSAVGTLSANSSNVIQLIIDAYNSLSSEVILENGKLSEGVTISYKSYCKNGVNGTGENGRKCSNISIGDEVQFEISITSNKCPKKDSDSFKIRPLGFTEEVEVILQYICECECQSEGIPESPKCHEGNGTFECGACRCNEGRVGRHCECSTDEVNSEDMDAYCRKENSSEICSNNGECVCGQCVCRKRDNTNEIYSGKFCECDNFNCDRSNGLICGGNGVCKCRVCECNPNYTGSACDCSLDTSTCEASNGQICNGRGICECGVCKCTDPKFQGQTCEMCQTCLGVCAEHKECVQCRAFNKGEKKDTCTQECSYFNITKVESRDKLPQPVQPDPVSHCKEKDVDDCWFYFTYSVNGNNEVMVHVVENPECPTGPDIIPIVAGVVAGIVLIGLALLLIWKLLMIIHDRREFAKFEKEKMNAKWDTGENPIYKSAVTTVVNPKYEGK
Integrin beta-1 (Homo sapiens) + Integrin alpha-4 (Homo sapiens), sequence (P13612 whole entry, looked up): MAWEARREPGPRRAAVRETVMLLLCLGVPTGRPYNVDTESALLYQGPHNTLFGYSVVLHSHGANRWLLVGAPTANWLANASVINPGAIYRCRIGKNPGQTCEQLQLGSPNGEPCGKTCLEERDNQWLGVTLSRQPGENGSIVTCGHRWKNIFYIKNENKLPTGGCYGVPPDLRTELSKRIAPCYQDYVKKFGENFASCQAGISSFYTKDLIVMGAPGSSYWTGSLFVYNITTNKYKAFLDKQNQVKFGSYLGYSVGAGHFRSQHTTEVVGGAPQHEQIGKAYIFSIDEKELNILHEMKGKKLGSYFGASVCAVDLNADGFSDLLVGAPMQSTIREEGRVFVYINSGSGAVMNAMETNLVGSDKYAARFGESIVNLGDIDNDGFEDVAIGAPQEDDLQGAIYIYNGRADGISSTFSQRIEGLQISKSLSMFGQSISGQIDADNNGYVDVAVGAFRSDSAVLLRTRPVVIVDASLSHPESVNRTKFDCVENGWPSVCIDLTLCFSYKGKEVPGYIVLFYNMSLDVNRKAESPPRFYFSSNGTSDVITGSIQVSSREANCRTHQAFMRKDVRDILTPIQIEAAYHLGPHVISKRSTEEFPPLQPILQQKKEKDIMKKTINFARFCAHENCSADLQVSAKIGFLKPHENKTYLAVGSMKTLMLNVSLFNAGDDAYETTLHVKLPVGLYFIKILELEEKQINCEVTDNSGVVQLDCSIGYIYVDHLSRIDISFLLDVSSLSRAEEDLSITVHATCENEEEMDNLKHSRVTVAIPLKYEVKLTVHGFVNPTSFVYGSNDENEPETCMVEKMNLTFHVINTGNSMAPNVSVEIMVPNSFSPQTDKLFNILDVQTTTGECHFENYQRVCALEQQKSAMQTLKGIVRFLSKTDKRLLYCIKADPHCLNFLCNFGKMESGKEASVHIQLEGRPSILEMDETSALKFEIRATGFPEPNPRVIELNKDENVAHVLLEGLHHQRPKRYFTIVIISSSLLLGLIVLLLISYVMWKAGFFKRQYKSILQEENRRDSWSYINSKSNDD
ATP-binding cassette sub-family B member 6 (Homo sapiens), sequence (Q9NP58 whole entry, looked up): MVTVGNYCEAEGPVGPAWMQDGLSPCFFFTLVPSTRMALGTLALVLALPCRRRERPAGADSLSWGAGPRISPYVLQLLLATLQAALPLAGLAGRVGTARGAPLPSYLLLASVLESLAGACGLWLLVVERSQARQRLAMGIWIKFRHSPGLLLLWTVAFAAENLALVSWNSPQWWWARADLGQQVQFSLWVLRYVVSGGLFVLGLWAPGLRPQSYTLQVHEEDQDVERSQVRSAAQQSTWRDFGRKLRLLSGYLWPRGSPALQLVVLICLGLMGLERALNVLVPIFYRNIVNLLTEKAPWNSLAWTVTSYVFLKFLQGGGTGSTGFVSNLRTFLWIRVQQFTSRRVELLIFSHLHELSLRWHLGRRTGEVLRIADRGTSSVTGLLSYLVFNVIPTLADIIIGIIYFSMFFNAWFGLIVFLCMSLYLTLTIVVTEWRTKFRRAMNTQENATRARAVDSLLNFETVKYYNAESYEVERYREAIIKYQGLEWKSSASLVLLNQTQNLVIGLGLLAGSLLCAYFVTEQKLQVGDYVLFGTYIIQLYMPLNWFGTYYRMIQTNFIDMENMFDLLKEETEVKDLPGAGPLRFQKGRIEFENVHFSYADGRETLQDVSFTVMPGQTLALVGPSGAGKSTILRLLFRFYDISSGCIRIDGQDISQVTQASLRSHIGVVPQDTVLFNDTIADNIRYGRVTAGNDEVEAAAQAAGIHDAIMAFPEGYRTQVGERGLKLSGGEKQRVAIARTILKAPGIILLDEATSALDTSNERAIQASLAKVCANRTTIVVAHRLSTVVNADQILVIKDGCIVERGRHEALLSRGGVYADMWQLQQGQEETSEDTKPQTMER
Beta-2 adrenergic receptor (Homo sapiens), sequence (P07550 whole entry, looked up): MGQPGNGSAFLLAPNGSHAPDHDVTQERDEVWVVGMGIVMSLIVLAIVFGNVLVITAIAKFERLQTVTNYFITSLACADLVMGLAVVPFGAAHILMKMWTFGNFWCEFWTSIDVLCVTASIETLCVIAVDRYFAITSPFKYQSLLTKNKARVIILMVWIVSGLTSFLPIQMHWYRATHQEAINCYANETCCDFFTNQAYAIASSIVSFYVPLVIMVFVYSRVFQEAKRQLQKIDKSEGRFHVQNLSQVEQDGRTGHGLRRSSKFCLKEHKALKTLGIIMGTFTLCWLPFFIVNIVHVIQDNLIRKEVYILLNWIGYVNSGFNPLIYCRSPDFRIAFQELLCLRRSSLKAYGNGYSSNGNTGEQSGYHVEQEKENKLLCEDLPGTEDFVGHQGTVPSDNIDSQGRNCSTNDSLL

`CN1C[C@H](CNC(=O)OCc2ccccc2)C[C@@H]2c3cccc4c3c(cn4C)C[C@H]21`: in [1], the percent of DMSO control GFP was 103% (inactive). The GFP response vs DMSO in experiment [2] was 101% (inactive); in experiment [4], 104% (inactive). Besides, in experiment [3], the percent response of DMSO control is 99% (inactive). Further, in experiment [5], the GFP response, % of DMSO was 108% (inactive). In experiment [6], this molecule showed a double positive events of 63.3%. In experiment [6], the vesicle binding response is 365% (inactive). Besides, the inhibition in experiment [7] is -34.3% (inactive); in experiment [11], -6.87% (inactive); in experiment [14] it was -0.5% (inactive); in [15] it was 1.5% (inactive); in [16], -7.6% (inactive); in [18], -29% (inactive). For the same molecule, the superoxide response (% of plate) in experiment [8] was 125% (inactive). For the same molecule, in experiment [9], the aptamer binding inhibition was -1% (inactive). For the same molecule, the response in [10] was 13.7% (inactive); in experiment [12], -0.08% (inactive). Besides, the binding (% of control) in experiment [13] was 110% (inactive). For the same molecule, the efflux inhibition (fraction of control) in [17] is 0.04 (inactive). The differentiation response in [19] was -6.96% (inactive).

As for `c1ccc2c3c([nH]c2c1)CNCC3`, the percent of DMSO control GFP in experiment [1] is 100% (inactive). In addition, the GFP response vs DMSO in experiment [2] is 104% (inactive); in experiment [4], 111% (inactive). The percent response of DMSO control in experiment [3] was 106% (inactive). The GFP response, % of DMSO in experiment [5] is 105% (inactive). In experiment [6], this molecule gave a double positive events of 55.3%. The vesicle binding response in experiment [6] was 82.8% (inactive). The inhibition in experiment [7] is -19.9% (inactive); in experiment [11], -0.49% (inactive); in experiment [14], -9.7% (inactive); in [15], 0.1% (inactive); in [16], -60.3% (inactive); in experiment [18] it was -82% (inactive). The superoxide response (% of plate) in experiment [8] is 113% (inactive). Also, in [9], the aptamer binding inhibition is -5% (inactive). For the same molecule, the response in experiment [10] was -12.8% (inactive); in experiment [12] it was 0.12% (inactive). In addition, the binding (% of control) in experiment [13] was 181% (inactive). For the same molecule, the efflux inhibition (fraction of control) in experiment [17] is 0.395 (inactive). Also, the differentiation response in experiment [19] is -0.18% (inactive).

In the case of `COc1cc2c3cc1Oc1cc(ccc1O)C[C@@H]1c4c(cc(OC)c(O)c4Oc4ccc(cc4)C[C@H]3N(C)CC2)CCN1C`, the percent of DMSO control GFP in [1] is 88.2% (inactive). The results for the GFP response vs DMSO in [2] and in experiment [4] were 125% (inactive) and 81.4% (inactive), respectively. In addition, in experiment [3], the percent response of DMSO control was 107% (inactive). For the same molecule, the GFP response, % of DMSO in [5] is 90.5% (inactive). Also, the double positive events in experiment [6] worked out at 56.5%. The vesicle binding response in [6] was 214% (inactive). Further, the inhibition in experiment [7] was 7.43% (inactive); in experiment [11] it was 19.2% (inactive); in experiment [14] it was -3.1% (inactive); in experiment [15] it was -3% (inactive); in experiment [16] it was -7.1% (inactive); in [18], 10% (inactive). In addition, the superoxide response (% of plate) in experiment [8] was 92.4% (inactive). Moreover, in experiment [9], the aptamer binding inhibition was 2% (inactive). Further, the response in experiment [10] was 17.5% (inactive); in [12] it was 1.91% (inactive). In experiment [13], the binding (% of control) was 105% (inactive). Further, the efflux inhibition (fraction of control) in experiment [17] is 0.05 (inactive). Further, the differentiation response in experiment [19] was -3.28% (inactive).

Take `CC[C@]12C=CCN3CCC4(c5cc(Br)c(OC)cc5N(C)C4[C@@](O)(C(=O)OC)[C@@H]1OC(C)=O)C32` (stereo not given in full): the percent of DMSO control GFP in experiment [1] is 88.9% (inactive). Also, the GFP response vs DMSO in [2] was 130% (inactive); in experiment [4], 84.2% (inactive). In [3], the percent response of DMSO control was 96.6% (inactive). The GFP response, % of DMSO in experiment [5] was 90.5% (inactive). Besides, the double positive events in experiment [6] was 48.2%. Moreover, in [6], the vesicle binding response is 18.6% (active). Moreover, the inhibition in [7] is 29.7% (inactive); in experiment [11], -7.24% (inactive); in experiment [14], 2.5% (inactive); in [15] it was 1.6% (inactive); in experiment [16], -5.6% (inactive); in experiment [18] it was 10% (inactive). Further, in experiment [8], the superoxide response (% of plate) was 95.7% (inactive). In [9], the aptamer binding inhibition is 5% (inactive). Also, the figures for the response in [10] and in experiment [12] were -10.3% (inactive) and 5.2% (inactive), respectively. The binding (% of control) in experiment [13] is 109% (inactive). The efflux inhibition (fraction of control) in experiment [17] was 0.23 (inactive). Besides, the differentiation response in experiment [19] was 0% (inactive).

(Values after PubChem BioAssay.)
